According to PubChem BioAssay AID1159580 (chemical genetic matrix, 2015):
Screen size: about 5,500 compounds; about 2,000 (36%) were called active. Roughly 18% stayed inconclusive and do not appear here. No stated cut-off is given here; in the data, active means normalized growth mostly below about 0.91 (no sharp cut-off); inconclusive means no clear call, values can overlap the other calls; inactive means mostly above about 0.92. Some of the results follow.

Assay: chemical genetic growth profiling, strain panel (AID 1159580);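 further: tested at 20 µM; growth read once vehicle control cultures reached saturation at 30 °C; 1 = growth at the plate median or of vehicle wells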
Details: S. cerevisiae deletion strains, growth OD

Measured: normalized growth

Cc1cccc(Cn2c(C)c(C)c(S(=O)(=O)c3ccccc3)c2N)c1C
active: locus YLR085C, strain ARP6, stronger effect = lower value 1.24 [resistant]
inactive: locus YAL013W, strain DEP1, stronger effect = lower value 1.03 | locus YBR229C, strain ROT2, stronger effect = lower value 1.01 | locus YDL101C, strain DUN1, stronger effect = lower value 0.98 | locus YDL134C, strain PPH21, stronger effect = lower value 0.978 | locus YDR150W, strain NUM1, stronger effect = lower value 1.01 | locus YEL061C, strain CIN8, stronger effect = lower value 0.998 | locus YGR078C, strain PAC10, stronger effect = lower value 1.03 | locus YGR229C, strain SMI1, stronger effect = lower value 0.984 | locus YHR030C, strain SLT2, stronger effect = lower value 0.917 | locus YHR087W, strain rtc3, stronger effect = lower value 1.01 | locus YJL187C, strain SWE1, stronger effect = lower value 0.996 | locus YJR043C, strain POL32, stronger effect = lower value 1 | locus YJR075W, strain HOC1, stronger effect = lower value 0.996 | locus YKL190W, strain CNB1, stronger effect = lower value 0.987 | locus YLR039C, strain RIC1, stronger effect = lower value 0.803 | locus YLR058C, strain SHM2 (second series), stronger effect = lower value 0.999 | locus YLR262C, strain YPT6, stronger effect = lower value 0.873 | locus YML094W, strain GIM5, stronger effect = lower value 1.05 | locus YMR219W, strain ESC1, stronger effect = lower value 1.01 | locus YMR263W, strain SAP30, stronger effect = lower value 1.01 | locus YNL128W, strain TEP1, stronger effect = lower value 0.998 | locus YNL153C, strain GIM3, stronger effect = lower value 1.04 | locus YNL298W, strain CLA4 (second series), stronger effect = lower value 0.98 | locus YNL322C, strain KRE1, stronger effect = lower value 1 | locus YNR030W, strain Alg12, stronger effect = lower value 1.01 | locus YPL055C, strain LGE1, stronger effect = lower value 1.06 | locus YPL241C, strain CIN2, stronger effect = lower value 1.03 | locus YPR135W, strain CTF4, stronger effect = lower value 1.16
